Data: PubChem BioAssay (NCATS)
Inconclusive results are not listed. The source made the active and inactive calls. Unless noted, calls come from the whole dose curve; as a rule, active = well fitted curve in the direction sought with a large enough effect; inconclusive = small, poorly fitted or top-dose-only effect, or another doubt; inactive = no such curve, though single readings can be large; an effect the other way counts as inactive or inconclusive.

How the values were obtained:
[1] = High Content Imaging Cell-Based qHTS for Inhibitors of the mTORC1 Signaling Pathway in MEF Cells (AID 2667);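 note: Tsc2-/- p53-/- MEFs stably re-expressing wild-type Tsc2 exposed 24 h; series mostly up to about 38 µM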
Outline: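 Fixed-cell imaging of phospho-S6 (Ser235/236, Alexa-488) after 24 hrs of compound treatment at 37 degree Celsius. Signal was normalized to Hoechst, and thresholds from the highest and lowest wells split cells into % active versus % non-active.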

[2] = Cytometry Cell-Based qHTS for Inhibitors of the mTORC1 Signaling Pathway in MEF cells (AID 2668);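 note: Tsc2-/- p53-/- mouse embryonic fibroblasts stably re-expressing wild-type Tsc2; percent cells positive for phospho-rpS6 Ser235/236 relative to propidium iodide stain; series mostly up to about 38 µM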
Outline: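 Read-out: phospho-rpS6 Ser235/236 immunofluorescence normalized to propidium iodide intensity, scored as % active cells against a rapamycin (7.5 nM) threshold. Cells: Tsc2-/-, p53-/- MEFs stably expressing WT Tsc2, compound-treated 24 hrs at 37 degree Celsius.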

[3] = target: Ubiquitin carboxyl-terminal hydrolase 2 (Homo sapiens) (UniProt O75604); test: qHTS Validation Assay for Inhibitors of Ubiquitin-specific Protease USP2a Using CHOP2 as the Reporter (AID 463106)
Outline: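 Inhibition is expressed relative to NEM as the full-inhibition control, with concentration-response curves classed by fit quality, magnitude and activity. Enzyme (USP2 core, 10nM) meets 25nM Ub-CHOP2 after compound preincubation; readings are taken at 60min.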

[4] = target: DNA polymerase III PolC-type (Bacillus subtilis (strain 168)) (UniProt P13267); test: qHTS Validation Assay for the Inhibitors of DNA Replication in Gram-Positive Bacteria (AID 485295);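 note: reconstituted holoenzyme with PolC plus beta clamp SSB and primase; PicoGreen fluorescence of double-stranded DNA made on primed circular M13 template; series mostly up to about 57 µM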
Outline: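 PicoGreen fluorescence (ex 480–485/em 535–540 nm) reports dsDNA synthesized on ssM13Gori template with dNTPs/NTPs. Enzyme: holoenzyme rebuilt from purified PolC, beta subunit, SSB and primase. Compound preincubated before substrate addition; RT throughout.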

[5] = target: Tumor susceptibility gene 101 protein (Homo sapiens) (UniProt Q99816); test: qHTS Validation Assay for Iinhibitors of HIV-1 Budding by Blocking the Interaction of PTAP/TSG101 (AID 485342; calls by dose curve)
Outline: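 FP read-out: FITC-PTAP peptide, 50 nM final, binding Tsg101 binding domain, 10 uM final; 20 min r.t.; 10 mM HEPES pH 7.5, 0.15 M NaCl, 0.01% Tween 20, 3 mM EDTA, 0.1 mM TCEP.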

[6] = qHTS Validation Assay to Find Inhibitors of Chronic Active B-Cell Receptor Signaling (AID 485345; active = well fitted curve in the direction sought with a large enough effect in the main read-out, with a control signal flat, not every such curve was filed as active)
Outline: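 TMD8 ABC-DLBCL cells with dox-inducible green luciferase–IκBα fusion and red native luciferase; compounds 46 uM–3 nM, 4 h at 37C with doxycycline in 0.5% FBS IMDM. Green/red ratio normalized to basal and 10 uM MG-132.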

[7] = target: Beta-2 adrenergic receptor (Homo sapiens) (UniProt P07550); test: qHTS validation assay of beta-arrestin-biased ligands of beta2-adrenergic receptor (AID 485366)
Outline: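 Compound series up to 46 microM applied to beta2-AR/beta-arrestin Tango cells, 18 hr, 37 degrees C, 5% CO2. Read-out: tTA-driven luciferase luminescence, converted to %Activity; concentration-response curves assigned curve classes.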

[8] = target: Thioredoxin reductase 1, cytoplasmic (Rattus norvegicus) (UniProt O89049); test: qHTS Assay for Substrates of Mammalian Selenoprotein Thioredoxin Reductase 1 (TrxR1) (AID 488772);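 note: series mostly up to about 57 µM; a drop in NADPH fluorescence below the no-compound background marks a TrxR1 substrate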
Outline: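 In this dual-purpose format, potential substrates are identified from the first fluorescence read after selenite addition, not from the 8-minute delta. Rat enzyme is preincubated with NADPH and then with compound at ~22 deg C.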

[9] = target: Thioredoxin reductase 1, cytoplasmic (Rattus norvegicus) (UniProt O89049); test: qHTS Assay for Inhibitors of Mammalian Selenoprotein Thioredoxin Reductase 1 (TrxR1) (AID 488773); conditions: Potency: inhibition;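 note: drop in NADPH fluorescence over an 8 min run after selenite addition; series mostly up to about 57 µM; nearly all actives have a fitted effect of over 40% in size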
Outline: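 Inhibition is scored from the loss of NADPH fluorescence between first and last reads of an 8-min kinetic run. Selenite (400 uM) was the substrate, added after 15 min compound preincubation at room temperature.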

[10] = target: Flap endonuclease 1 (Homo sapiens) (UniProt P39748); test: qHTS Validation Assay for the Inhibitors of Human Flap endonuclease 1 (FEN1) (AID 488816); note: potency is the fitted concentration of half-maximal effect
Outline: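 Steps: add FEN1 (10 nM reagent) or buffer only; pin compounds; hold 15 min at room temperature; start with substrate, 50 nM final; read at 0 and 15 min; correct, normalize and fit a four-parameter Hill curve.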

[11] = target: M-phase phosphoprotein 8 (Homo sapiens) (UniProt Q99549); test: qHTS Validation Assay for Inhibitors for MPP8 Chromodomain Interactions with Methylated Histone Tails (AID 488949);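 note: AlphaScreen signal from MPP8 chromodomain bound to biotinylated H3K9me3 peptide; top concentration of the series differs between compounds; nearly all actives have a fitted effect of over 55% in size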
Outline: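 AlphaScreen read-out: streptavidin donor and nickel chelate acceptor beads (final 10 ug/mL), 30 min in the dark at RT. Complex of 50 nM MPP8 and 50 nM b-H3(1-18)K9me3 peptide had been exposed to compounds for 30 min beforehand.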

[12] = target: Methanococcus maripaludis chaperonin (MmCpn) (UniProt Q6LX38); test: High-Throughput Screening for Modulators of Cytosolic Chaperonin Activity: MmCpn Primary Screen (AID 488978);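 note: 50 nM MmCpn enzyme hydrolysing 30 µM ATP at 37 °C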
Outline: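 ADP formation read by HTRF Transcreener, 665/590 nm emission after 320 nm excitation. Enzyme: archaeal chaperonin at 50 nM final; substrate ATP 30 uM final; 10 min, 37C, after 5 min compound preincubation at RT.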

[13] = Quantitative high throughput screen for delayed death inhibitors of the malarial parasite plastid, 48 hour incubation (AID 488752); note: nearly all actives have a fitted effect of over 65% in size; note: potency is the fitted concentration of half-maximal effect
Outline: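 Luciferase-expressing P. falciparum in RBCs, 2% Hct, 0.1% parasitemia final; RPMI 1640 + 0.5% Albumax; 48 h, 37 C, 5% CO2; luminescence readout, signal drop = growth inhibition.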

[14] = target: Chromobox protein homolog 1 (Homo sapiens) (UniProt P83916); test: qHTS Validation Assay for Inhibitors of HP1-beta Chromodomain Interactions with Methylated Histone Tails (AID 488953);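 note: loss of AlphaScreen luminescence from HP1-beta binding biotinylated H3K9me3 peptide; series mostly up to about 110 µM; nearly all actives have a fitted effect of over 50% in size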
Outline: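 AlphaScreen proximity readout: streptavidin donor and Ni-chelate acceptor beads, 10 ug/mL final, 30 min dark, RT. Complex of 50 nM HP1-beta and 50 nM b-H3(1-18)K9me3 formed 30 min, then compound-treated 30 min; PBS pH 7.4/0.01% Tween-20.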

[15] = target: Transient receptor potential cation channel subfamily V member 1 (Homo sapiens) (UniProt Q8NER1); test: HTS Assay for Compounds that Act as Enhancers of the Vanilloid Receptor 1 (AID 488979)
Outline: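 TRPV1-expressing cells loaded with Fluo-8 calcium dye; compounds added and calcium influx read kinetically for 3 min (agonist phase), then capsaicin at EC20 added and read 2 min more for enhancement. Fluorescence ex 480/em 520 nm.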

[16] = target: Thyrotropin receptor (Homo sapiens) (UniProt P16473); test: qHTS Assay for Antagonists of the Thyroid Stimulating Hormone Receptor (AID 488980); note: series mostly up to about 58 µM
Outline: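 TSHR-HEK293 cells; 70 uM RO 20-1724 PDE inhibitor; compound + EC80 TSH (4 nM final); anti-cAMP cryptate antibody/cAMP-d2 in lysis buffer, 30 min RT; HTRF 665/620 nm read.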

[17] = target: D(1A) dopamine receptor (Homo sapiens) (UniProt P21728); test: HTS Assay for Allosteric Agonists of the Human D1 Dopamine Receptor: Primary Screen for Agonists (AID 488981); note: potency is the fitted concentration of half-maximal effect
Outline: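 Tetracycline-induced HEK293 T-REx cells force-coupled to calcium signalling were incubated overnight at 30 C and dye-loaded at room temperature. Calcium flux over 180 s after compound addition flagged agonists; a further 180 s read after EC20 dopamine flagged potentiators.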

[18] = target: ATP-dependent 6-phosphofructokinase (Trypanosoma brucei brucei) (UniProt O15648); test: qHTS Validation Assay to Find Inhibitors of T. brucei phosphofructokinase (AID 485368)
Outline: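 qHTS format, up to 57 uM. PFK 1.25 nM; F6P 0.5 mM; ATP 0.1 mM; 5 mM MgCl2, 0.01% Tween20, 0.1% BSA; 0.1 M TEA pH 8.0; 45 min RT; ADP-Glo readout; no-enzyme control = full inhibition.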

[19] = Quantitative high throughput screen for delayed death inhibitors of the malarial parasite plastid, 96 hour incubation (AID 488745); note: nearly all actives have a fitted effect of over 70% in size; note: potency is the fitted concentration of half-maximal effect
Outline: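 Luciferase-expressing P. falciparum, infected RBCs 2% Hct/0.1% parasitemia (final); 96 h cpd exposure, 37 C, 5% CO2; RPMI 1640 + 0.5% Albumax, bicarbonate, gentamycin. Readout: luminescence loss = growth inhibition.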

Measured: Potency

Sequence of Thyrotropin receptor (Homo sapiens) (P16473 whole entry, looked up): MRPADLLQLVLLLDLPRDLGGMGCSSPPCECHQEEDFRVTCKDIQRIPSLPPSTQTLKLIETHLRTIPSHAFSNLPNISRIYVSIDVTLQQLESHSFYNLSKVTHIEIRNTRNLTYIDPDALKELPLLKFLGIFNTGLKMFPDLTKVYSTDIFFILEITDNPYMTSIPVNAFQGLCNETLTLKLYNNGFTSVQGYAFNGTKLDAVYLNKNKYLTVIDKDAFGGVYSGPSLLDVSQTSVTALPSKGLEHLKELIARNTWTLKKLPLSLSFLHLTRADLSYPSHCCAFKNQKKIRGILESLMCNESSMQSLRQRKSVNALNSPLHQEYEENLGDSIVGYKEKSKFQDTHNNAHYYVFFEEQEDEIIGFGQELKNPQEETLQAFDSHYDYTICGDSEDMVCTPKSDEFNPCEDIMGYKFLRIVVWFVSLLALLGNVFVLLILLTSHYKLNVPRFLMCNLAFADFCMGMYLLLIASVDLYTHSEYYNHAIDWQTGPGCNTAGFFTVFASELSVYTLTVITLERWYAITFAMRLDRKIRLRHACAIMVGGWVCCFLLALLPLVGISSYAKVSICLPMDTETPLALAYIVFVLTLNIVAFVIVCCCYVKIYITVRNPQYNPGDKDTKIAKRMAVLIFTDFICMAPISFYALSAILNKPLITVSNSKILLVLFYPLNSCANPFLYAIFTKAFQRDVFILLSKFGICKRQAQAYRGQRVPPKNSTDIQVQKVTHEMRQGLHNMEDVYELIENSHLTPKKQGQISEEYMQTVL
Sequence of Transient receptor potential cation channel subfamily V member 1 (Homo sapiens) (Q8NER1 whole entry, looked up): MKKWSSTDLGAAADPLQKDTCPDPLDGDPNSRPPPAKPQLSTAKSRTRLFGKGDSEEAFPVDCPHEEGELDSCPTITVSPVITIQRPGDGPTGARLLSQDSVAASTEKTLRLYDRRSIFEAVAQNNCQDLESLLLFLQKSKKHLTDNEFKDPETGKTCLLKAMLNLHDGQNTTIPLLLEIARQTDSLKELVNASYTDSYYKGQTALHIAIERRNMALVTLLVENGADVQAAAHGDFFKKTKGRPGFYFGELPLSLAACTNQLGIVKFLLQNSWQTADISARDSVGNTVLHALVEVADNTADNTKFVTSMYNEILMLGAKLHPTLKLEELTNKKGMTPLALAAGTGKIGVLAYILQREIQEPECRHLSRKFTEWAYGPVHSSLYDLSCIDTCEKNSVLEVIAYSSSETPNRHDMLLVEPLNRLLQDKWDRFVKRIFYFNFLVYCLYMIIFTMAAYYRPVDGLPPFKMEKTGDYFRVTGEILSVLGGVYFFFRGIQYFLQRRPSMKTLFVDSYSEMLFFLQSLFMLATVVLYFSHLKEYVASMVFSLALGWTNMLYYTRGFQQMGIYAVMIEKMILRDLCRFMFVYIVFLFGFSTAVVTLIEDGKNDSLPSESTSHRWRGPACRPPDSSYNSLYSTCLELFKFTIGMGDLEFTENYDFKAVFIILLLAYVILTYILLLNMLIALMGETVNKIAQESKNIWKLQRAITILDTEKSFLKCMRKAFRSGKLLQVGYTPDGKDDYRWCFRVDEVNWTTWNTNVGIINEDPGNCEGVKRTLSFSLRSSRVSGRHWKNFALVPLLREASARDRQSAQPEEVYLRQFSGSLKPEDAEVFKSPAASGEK
Sequence of Tumor susceptibility gene 101 protein (Homo sapiens) (Q99816 whole entry, looked up, the tested form may be a part): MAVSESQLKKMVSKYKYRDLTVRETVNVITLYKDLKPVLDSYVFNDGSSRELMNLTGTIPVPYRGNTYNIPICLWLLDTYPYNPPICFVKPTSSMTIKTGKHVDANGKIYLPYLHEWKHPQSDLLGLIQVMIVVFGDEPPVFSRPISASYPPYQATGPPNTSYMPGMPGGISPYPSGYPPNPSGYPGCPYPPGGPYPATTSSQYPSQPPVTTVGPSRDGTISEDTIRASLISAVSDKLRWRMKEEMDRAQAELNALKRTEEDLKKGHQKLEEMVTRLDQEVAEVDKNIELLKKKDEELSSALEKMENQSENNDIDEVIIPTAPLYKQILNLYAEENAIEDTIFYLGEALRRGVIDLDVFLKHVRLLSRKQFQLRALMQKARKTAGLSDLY
Sequence of Methanococcus maripaludis chaperonin (MmCpn) (Q6LX38 1-543): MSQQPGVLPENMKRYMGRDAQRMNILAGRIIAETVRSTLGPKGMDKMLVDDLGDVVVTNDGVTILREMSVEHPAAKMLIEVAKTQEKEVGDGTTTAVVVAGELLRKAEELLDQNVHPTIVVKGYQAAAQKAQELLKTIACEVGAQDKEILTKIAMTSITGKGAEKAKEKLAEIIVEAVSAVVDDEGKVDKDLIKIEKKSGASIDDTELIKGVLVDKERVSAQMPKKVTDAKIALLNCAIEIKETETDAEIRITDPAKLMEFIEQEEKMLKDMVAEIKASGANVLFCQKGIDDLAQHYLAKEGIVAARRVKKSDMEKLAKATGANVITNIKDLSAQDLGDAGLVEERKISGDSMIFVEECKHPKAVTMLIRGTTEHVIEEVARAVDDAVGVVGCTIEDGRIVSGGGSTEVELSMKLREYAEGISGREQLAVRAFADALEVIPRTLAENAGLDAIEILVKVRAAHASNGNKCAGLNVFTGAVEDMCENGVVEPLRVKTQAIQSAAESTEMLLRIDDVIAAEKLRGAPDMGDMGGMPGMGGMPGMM
Sequence of Thioredoxin reductase 1, cytoplasmic (Rattus norvegicus) (O89049 whole entry, looked up): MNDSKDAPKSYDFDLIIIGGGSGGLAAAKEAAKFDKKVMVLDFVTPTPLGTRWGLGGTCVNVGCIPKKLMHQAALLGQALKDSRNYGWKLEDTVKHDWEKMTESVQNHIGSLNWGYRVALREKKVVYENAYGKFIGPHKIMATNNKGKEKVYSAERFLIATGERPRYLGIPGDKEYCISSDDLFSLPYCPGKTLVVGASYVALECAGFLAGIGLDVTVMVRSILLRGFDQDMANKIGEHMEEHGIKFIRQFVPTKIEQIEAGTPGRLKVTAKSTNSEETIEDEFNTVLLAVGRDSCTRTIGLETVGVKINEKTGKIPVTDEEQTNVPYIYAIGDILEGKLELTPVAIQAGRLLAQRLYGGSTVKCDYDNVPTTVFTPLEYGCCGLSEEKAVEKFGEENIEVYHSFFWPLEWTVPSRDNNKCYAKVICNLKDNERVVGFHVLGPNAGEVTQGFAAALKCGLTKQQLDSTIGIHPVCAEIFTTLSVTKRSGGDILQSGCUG
Sequence of M-phase phosphoprotein 8 (Homo sapiens) (Q99549 whole entry, looked up): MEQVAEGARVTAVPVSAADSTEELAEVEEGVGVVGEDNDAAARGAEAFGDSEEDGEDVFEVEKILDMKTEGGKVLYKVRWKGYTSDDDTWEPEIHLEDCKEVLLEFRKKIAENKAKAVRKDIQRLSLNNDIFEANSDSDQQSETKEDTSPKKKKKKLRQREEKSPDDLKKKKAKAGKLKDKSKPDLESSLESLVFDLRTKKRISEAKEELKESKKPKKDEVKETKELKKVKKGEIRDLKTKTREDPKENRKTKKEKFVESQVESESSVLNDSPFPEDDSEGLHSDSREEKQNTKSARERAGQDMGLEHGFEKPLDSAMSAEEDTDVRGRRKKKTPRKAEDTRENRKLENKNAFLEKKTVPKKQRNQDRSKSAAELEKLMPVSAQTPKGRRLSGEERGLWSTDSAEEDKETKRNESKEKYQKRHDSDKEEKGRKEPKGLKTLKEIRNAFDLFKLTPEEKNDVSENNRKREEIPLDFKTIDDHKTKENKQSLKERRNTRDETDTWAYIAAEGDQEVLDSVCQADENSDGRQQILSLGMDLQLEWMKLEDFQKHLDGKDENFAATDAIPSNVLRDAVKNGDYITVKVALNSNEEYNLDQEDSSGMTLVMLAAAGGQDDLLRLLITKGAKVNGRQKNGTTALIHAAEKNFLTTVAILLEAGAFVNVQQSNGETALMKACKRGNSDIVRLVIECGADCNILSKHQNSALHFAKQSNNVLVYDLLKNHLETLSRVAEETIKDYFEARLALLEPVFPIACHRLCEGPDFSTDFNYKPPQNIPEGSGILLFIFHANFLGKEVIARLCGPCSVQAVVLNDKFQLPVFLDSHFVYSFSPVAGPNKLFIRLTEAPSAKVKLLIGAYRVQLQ
Sequence of Flap endonuclease 1 (Homo sapiens) (P39748 whole entry, looked up): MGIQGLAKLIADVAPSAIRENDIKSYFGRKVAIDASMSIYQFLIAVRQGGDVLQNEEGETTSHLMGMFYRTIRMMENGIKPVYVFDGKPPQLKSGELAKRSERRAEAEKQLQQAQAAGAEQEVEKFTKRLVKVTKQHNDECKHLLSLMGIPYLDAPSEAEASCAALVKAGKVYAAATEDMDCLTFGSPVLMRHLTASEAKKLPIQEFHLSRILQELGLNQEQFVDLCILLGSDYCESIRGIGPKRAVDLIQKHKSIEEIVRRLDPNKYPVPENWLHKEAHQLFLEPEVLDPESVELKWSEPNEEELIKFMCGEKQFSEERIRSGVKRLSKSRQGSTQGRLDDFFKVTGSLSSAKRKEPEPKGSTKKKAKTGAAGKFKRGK
Sequence of Chromobox protein homolog 1 (Homo sapiens) (P83916 whole entry, looked up): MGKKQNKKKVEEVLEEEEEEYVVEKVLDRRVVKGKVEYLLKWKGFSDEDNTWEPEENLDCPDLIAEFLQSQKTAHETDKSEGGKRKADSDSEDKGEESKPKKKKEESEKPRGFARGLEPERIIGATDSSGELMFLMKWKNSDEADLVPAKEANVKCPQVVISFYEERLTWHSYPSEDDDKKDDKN
Sequence of Beta-2 adrenergic receptor (Homo sapiens) (P07550 whole entry, looked up): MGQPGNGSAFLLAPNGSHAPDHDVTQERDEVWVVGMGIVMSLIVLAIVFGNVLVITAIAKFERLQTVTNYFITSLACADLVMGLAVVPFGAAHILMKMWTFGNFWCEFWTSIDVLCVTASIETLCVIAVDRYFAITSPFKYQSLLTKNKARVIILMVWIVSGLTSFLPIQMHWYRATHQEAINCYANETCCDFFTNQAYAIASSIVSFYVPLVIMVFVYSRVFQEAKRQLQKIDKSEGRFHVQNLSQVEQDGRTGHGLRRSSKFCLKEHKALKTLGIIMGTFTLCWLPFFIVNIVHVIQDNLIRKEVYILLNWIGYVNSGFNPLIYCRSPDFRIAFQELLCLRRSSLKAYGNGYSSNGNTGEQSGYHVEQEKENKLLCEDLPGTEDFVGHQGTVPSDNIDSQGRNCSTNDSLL

C=CC(C)=C[C@@]1(C)SC(=O)C(C)=C1O
inactive: [1] | [2] | [3] | [4] | [5] | [6] | [7] | [8] | [9] | [10] | [11] | [12]

CCCCCC(O)c1cccc(OCc2ccc3ccccc3n2)c1 (stereo not given)
inactive: [1] | [2] | [3] | [4] | [5] | [7] | [13] | [8] | [9] | [10] | [11] | [14] | [12] | [15] | [16] | [17]

CC(C)NC[C@@H](O)c1ccc(O)c(O)c1
inactive: [1] | [2] | [3] | [4] | [5] | [6] | [8] | [10] | [11] | [12] | [17]

CC(C)CC(NP(=O)(O)O[C@@H]1O[C@@H](C)[C@H](O)[C@@H](O)[C@H]1O)C(=O)NC(Cc1c[nH]c2ccccc12)C(=O)O (stereo not given in full)
inactive: [1] | [2] | [3] | [4] | [5] | [6] | [7] | [8] | [9] | [14] | [12]

CCNC(=O)[C@H]1O[C@@H](n2cnc3c(N)nc(NCCc4ccc(CCC(=O)O)cc4)nc32)[C@H](O)[C@@H]1O
inactive: [1] | [2] | [3] | [4] | [5] | [7] | [8] | [9] | [10] | [11] | [14] | [12] | [17]

CCCCCCCCCCCCCCCC(=O)OC(CC(=O)O)C[N+](C)(C)C (stereo not given)
inactive: [1] | [2] | [3] | [4] | [5] | [7] | [18] | [19] | [13] | [8] | [9] | [10] | [11] | [14] | [12] | [16]
active: [17] 10 µM

Cc1cc(NC2CCCCC2)nc(-n2nc(C)cc2C)n1
inactive: [1] | [2] | [3] | [4] | [5] | [6] | [7] | [8] | [9] | [10] | [11] | [14] | [12] | [17]

COc1cc(OC)c(/C=C2/C(=O)Nc3ccccc32)c(OC)c1
inactive: [1] | [2] | [3] | [4] | [5] | [7] | [19] | [13] | [8] | [9] | [10] | [12] | [15] | [16] | [17]

CCCCC#Cc1nc(NC)c2ncn([C@@H]3O[C@H](CO)[C@@H](O)[C@H]3O)c2n1
inactive: [1] | [2] | [3] | [4] | [5] | [7] | [8] | [9] | [10] | [11] | [14] | [12] | [17]

C[N+]1(C)C2CC(OC(=O)[C@H](CO)c3ccccc3)CC1C1OC12 (stereo not given in full)
inactive: [1] | [2] | [3] | [4] | [5] | [6] | [7] | [8] | [9] | [12] | [17]

C#CCN1C(C)=C(C(=O)OC)C(c2cccc([N+](=O)[O-])c2)C(C(=O)OCC)=C1C (stereo not given)
active: [19] 8.28 µM | [13] 11.7 µM
inactive: [1] | [2] | [3] | [4] | [5] | [7] | [18] | [9] | [10] | [12] | [15] | [16] | [17]

O=C(c1cc(O)c(O)c([N+](=O)[O-])c1)c1ccccc1F
active: [10] 21.2 µM
inactive: [1] | [2] | [3] | [4] | [5] | [6] | [7] | [19] | [13] | [8] | [9] | [12] | [15] | [16] | [17]

CC1OC1P(=O)(O)O (stereo not given)
inactive: [1] | [2] | [3] | [4] | [5] | [6] | [7] | [8] | [9] | [10] | [12] | [17]

CCCCCCCCCCCCCCCCCC(=O)OC(CC(=O)O)C[N+](C)(C)C (stereo not given)
inactive: [1] | [2] | [3] | [4] | [5] | [7] | [8] | [9] | [10] | [11] | [14] | [12] | [15] | [16]
active: [17] 11.2 µM

COc1cc(SC)ccc1C(=O)N1CCC(Cc2ccccc2)CC1
inactive: [1] | [2] | [3] | [4] | [5] | [7] | [18] | [8] | [9] | [10] | [11] | [14] | [12] | [17]
